# Laboratory results published in the supplement of paper PMC10037445.
# In all, about 2,900 compounds were measured (“NF-kB SEAP reporter activity, fold change vs agonist alone”: median about 0.99, highest 2% from about 2.6 on). This excerpt belongs to a sample that is enriched for the highest values.
# Key:
# RAW-Dual [1] = assay: NF-kB SEAP reporter activity, fold change vs agonist alone; higher = enhanced NF-kB activity
# Summary of the method: (§1)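 RAW-Dual macrophages were seeded in DMEM at 50,000 cells/well in 384-well plates, given 50 nL of library stock by pin tool, and given a PRR agonist 1 h later. Plates were held at 37 °C, 5% CO2 for 20 hours, after which supernatant was read for IRF by QuantiLuc luminescence and for NF-κB by QuantiBlue absorbance at 620 nm. Reporter activity is expressed as fold change over wells that received agonist alone. A well was called cytotoxic when IncuCyte confluency fell below 70% of agonist controls in both mask sets.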
# RAW-Dual [2] = assay: NF-kB SEAP reporter activity, fold change vs agonist alone; cytotoxicity flag (confluency mask): not cytotoxic; higher = enhanced NF-kB activity
# Summary of the method: as §1
# RAW-Dual [3] = assay: NF-kB SEAP reporter activity, fold change vs agonist alone; cytotoxicity flag (confluency mask): cytotoxic (confluency <70% of control); higher = enhanced NF-kB activity
# Summary of the method: as §1
# [4] = library stock concentration (final ~1000-fold dilution): 10 mM, cytotoxicity flag (confluency mask): not cytotoxic, agonist: Imiquimod (TLR7) […]
# [5] = library stock concentration (final ~1000-fold dilution): 10 mM, cytotoxicity flag (confluency mask): not cytotoxic, agonist: MPLA (TLR4) […]
# [6] = agonist: ODN 1826 (TLR9) 0.5 ug/mL
# [7] = agonist: Pam2CSK4 (TLR2/6) 0.1 ug/mL
# [8] = agonist: Pam3CSK4 (TLR2/1) 0.1 ug/mL
# [9] = library stock concentration (final ~1000-fold dilution): 10 mM, cytotoxicity flag (confluency mask): cytotoxic (confluency <70% of control), agonist: Imiquimod (TLR7) […]
# [10] = library stock concentration (final ~1000-fold dilution): 10 mM, cytotoxicity flag (confluency mask): cytotoxic (confluency <70% of control), agonist: MPLA (TLR4) […]
structure (smiles),measurement,setting,value
CC(C)(C)NC(=O)C1CCC2C3CCC4NC(=O)C=CC4(C)C3CCC12C (stereo not given),NF-kB SEAP reporter activity,RAW-Dual [1]; [4],0.218
same,NF-kB SEAP reporter activity,RAW-Dual [1]; [5],1.07
CC(C)(C)NC(=O)C1CCC2C3CCC4NC(=O)C=CC4(C)C3CCC12C (stereo not given) (library stock concentration (final ~1000-fold dilution): 10 mM),NF-kB SEAP reporter activity,RAW-Dual [2]; agonist: LPS (TLR4) 0.1 ug/mL,0.988
same,NF-kB SEAP reporter activity,RAW-Dual [2]; [6],0.946
same,NF-kB SEAP reporter activity,RAW-Dual [2]; [7],0.943
same,NF-kB SEAP reporter activity,RAW-Dual [2]; [8],0.998
COc1ccc(-c2oc3c(CC=C(C)C)c(O)cc(O)c3c(=O)c2OC2OC(C)C(O)C(O)C2O)cc1 (stereo not given) (library stock concentration (final ~1000-fold dilution): 10 mM),NF-kB SEAP reporter activity,RAW-Dual [3]; agonist: LPS (TLR4) 0.1 ug/mL,2.22
same,NF-kB SEAP reporter activity,RAW-Dual [3]; [6],0.553
same,NF-kB SEAP reporter activity,RAW-Dual [3]; [7],0.251
same,NF-kB SEAP reporter activity,RAW-Dual [3]; [8],0.457
COc1ccc(-c2oc3c(CC=C(C)C)c(O)cc(O)c3c(=O)c2OC2OC(C)C(O)C(O)C2O)cc1 (stereo not given),NF-kB SEAP reporter activity,RAW-Dual [1]; [9],1.82
same,NF-kB SEAP reporter activity,RAW-Dual [1]; [10],1.45
CSC1(C(=O)Nc2ccc3[nH]nc(-c4ccc(OC(C)C)nc4)c3c2)CCN(CC(=O)N2CC=C(c3ccc(-c4ncn(C)n4)cc3)CC2)C1 (stereo not given) (library stock concentration (final ~1000-fold dilution): 10 mM),NF-kB SEAP reporter activity,RAW-Dual [2]; agonist: LPS (TLR4) 0.1 ug/mL,0.407
same,NF-kB SEAP reporter activity,RAW-Dual [2]; [6],0.343
same,NF-kB SEAP reporter activity,RAW-Dual [2]; [7],0.0837
same,NF-kB SEAP reporter activity,RAW-Dual [2]; [8],0.136
CSC1(C(=O)Nc2ccc3[nH]nc(-c4ccc(OC(C)C)nc4)c3c2)CCN(CC(=O)N2CC=C(c3ccc(-c4ncn(C)n4)cc3)CC2)C1 (stereo not given),NF-kB SEAP reporter activity,RAW-Dual [1]; [4],0.202
same,NF-kB SEAP reporter activity,RAW-Dual [1]; [5],0.321
CC(C)(C)c1nc(-c2ccc(NC(=O)Nc3cccc(C(F)(F)F)c3)c3ccccc23)c2c(N)nccn12 (library stock concentration (final ~1000-fold dilution): 10 mM),NF-kB SEAP reporter activity,RAW-Dual [3]; agonist: LPS (TLR4) 0.1 ug/mL,0.488
same,NF-kB SEAP reporter activity,RAW-Dual [3]; [6],0.163
same,NF-kB SEAP reporter activity,RAW-Dual [3]; [7],0.0888
same,NF-kB SEAP reporter activity,RAW-Dual [3]; [8],0.136
CC(C)(C)c1nc(-c2ccc(NC(=O)Nc3cccc(C(F)(F)F)c3)c3ccccc23)c2c(N)nccn12,NF-kB SEAP reporter activity,RAW-Dual [1]; [9],0.139
same,NF-kB SEAP reporter activity,RAW-Dual [1]; [10],0.252
CNC(=O)c1cc(Oc2ccc(NC(=O)Nc3ccc(Cl)c(C(F)(F)F)c3)c(F)c2)ccn1.O (library stock concentration (final ~1000-fold dilution): 10 mM),NF-kB SEAP reporter activity,RAW-Dual [2]; agonist: LPS (TLR4) 0.1 ug/mL,0.727
same,NF-kB SEAP reporter activity,RAW-Dual [2]; [6],0.502
same,NF-kB SEAP reporter activity,RAW-Dual [2]; [7],0.166
same,NF-kB SEAP reporter activity,RAW-Dual [2]; [8],0.205
CNC(=O)c1cc(Oc2ccc(NC(=O)Nc3ccc(Cl)c(C(F)(F)F)c3)c(F)c2)ccn1.O,NF-kB SEAP reporter activity,RAW-Dual [1]; [5],1.58
COc1ccc2[nH]cc(C=C3C(=O)Nc4ccc(NC(=O)CCN5CCCCC5)cc43)c2c1,NF-kB SEAP reporter activity,RAW-Dual [1]; [9],1.4
same,NF-kB SEAP reporter activity,RAW-Dual [1]; [10],2
COc1ccc2[nH]cc(C=C3C(=O)Nc4ccc(NC(=O)CCN5CCCCC5)cc43)c2c1 (library stock concentration (final ~1000-fold dilution): 10 mM),NF-kB SEAP reporter activity,RAW-Dual [3]; agonist: LPS (TLR4) 0.1 ug/mL,4.16
same,NF-kB SEAP reporter activity,RAW-Dual [3]; [6],0.42
same,NF-kB SEAP reporter activity,RAW-Dual [3]; [7],1.36
same,NF-kB SEAP reporter activity,RAW-Dual [3]; [8],2.01
CCS(=O)(=O)Nc1ccc2c(c1)/C(=C(/Nc1ccc(CN3CCCCC3)cc1)c1ccccc1)C(=O)N2,NF-kB SEAP reporter activity,RAW-Dual [1]; [9],0.214
same,NF-kB SEAP reporter activity,RAW-Dual [1]; [10],0.227
Cc1[nH]c(C=C2C(=O)Nc3ccc(F)cc32)c(C)c1C(=O)NCCN1CCCC1,NF-kB SEAP reporter activity,"RAW-Dual [1]; library stock concentration (final ~1000-fold dilution): 2 mM, cytotoxicity flag (confluency mask): not cytotoxic, agonist: MPLA (TLR4) […]",0.63
Cc1[nH]c(C=C2C(=O)Nc3ccc(F)cc32)c(C)c1C(=O)NCCN1CCCC1 (library stock concentration (final ~1000-fold dilution): 2 mM),NF-kB SEAP reporter activity,RAW-Dual [2]; agonist: LPS (TLR4) 0.1 ug/mL,1.04
same,NF-kB SEAP reporter activity,RAW-Dual [2]; [6],0.183
same,NF-kB SEAP reporter activity,RAW-Dual [2]; [7],0.266
same,NF-kB SEAP reporter activity,RAW-Dual [2]; [8],0.414
CCS(=O)(=O)Nc1ccc2c(c1)/C(=C(/Nc1ccc(CN3CCCCC3)cc1)c1ccccc1)C(=O)N2 (library stock concentration (final ~1000-fold dilution): 10 mM),NF-kB SEAP reporter activity,RAW-Dual [3]; agonist: LPS (TLR4) 0.1 ug/mL,0.196
same,NF-kB SEAP reporter activity,RAW-Dual [3]; [6],0.197
same,NF-kB SEAP reporter activity,RAW-Dual [3]; [7],0.0873
same,NF-kB SEAP reporter activity,RAW-Dual [3]; [8],0.163
CO[C@H](c1c(NC(=O)Nc2cnc(-n3nccn3)c(Cl)c2)cnc2cc(Cl)nn12)[C@@H](C)OC (library stock concentration (final ~1000-fold dilution): 10 mM),NF-kB SEAP reporter activity,RAW-Dual [2]; agonist: LPS (TLR4) 0.1 ug/mL,1.37
same,NF-kB SEAP reporter activity,RAW-Dual [2]; [6],0.862
same,NF-kB SEAP reporter activity,RAW-Dual [2]; [7],0.76
same,NF-kB SEAP reporter activity,RAW-Dual [2]; [8],0.777
CO[C@H](c1c(NC(=O)Nc2cnc(-n3nccn3)c(Cl)c2)cnc2cc(Cl)nn12)[C@@H](C)OC,NF-kB SEAP reporter activity,RAW-Dual [1]; [4],0.986
same,NF-kB SEAP reporter activity,RAW-Dual [1]; [5],0.994
C=Cc1c(C)c2cc3nc(cc4[nH]c(cc5nc(cc1[nH]2)C(C)=C5CCC(=O)O)c(CCC(=O)OC)c4C)C1(C)C3=CC=C(C(=O)OC)C1C(=O)OC (stereo not given),NF-kB SEAP reporter activity,RAW-Dual [1]; [9],0.297
same,NF-kB SEAP reporter activity,RAW-Dual [1]; [10],0.349
C=Cc1c(C)c2cc3nc(cc4[nH]c(cc5nc(cc1[nH]2)C(C)=C5CCC(=O)O)c(CCC(=O)OC)c4C)C1(C)C3=CC=C(C(=O)OC)C1C(=O)OC (stereo not given) (library stock concentration (final ~1000-fold dilution): 10 mM),NF-kB SEAP reporter activity,RAW-Dual [3]; agonist: LPS (TLR4) 0.1 ug/mL,0.243
same,NF-kB SEAP reporter activity,RAW-Dual [3]; [6],0.233
same,NF-kB SEAP reporter activity,RAW-Dual [3]; [7],0.193
same,NF-kB SEAP reporter activity,RAW-Dual [3]; [8],0.191
CNC(=O)c1cccc(-c2ccc3c(N4CCOCC4C)nc(N4CCOCC4C)nc3n2)c1 (stereo not given) (library stock concentration (final ~1000-fold dilution): 10 mM),NF-kB SEAP reporter activity,RAW-Dual [2]; agonist: LPS (TLR4) 0.1 ug/mL,1.11
same,NF-kB SEAP reporter activity,RAW-Dual [2]; [6],0.489
same,NF-kB SEAP reporter activity,RAW-Dual [2]; [7],0.376
same,NF-kB SEAP reporter activity,RAW-Dual [2]; [8],0.57
CNC(=O)c1cccc(-c2ccc3c(N4CCOCC4C)nc(N4CCOCC4C)nc3n2)c1 (stereo not given),NF-kB SEAP reporter activity,RAW-Dual [1]; [4],1.13
same,NF-kB SEAP reporter activity,RAW-Dual [1]; [5],1.22
Oc1c(Cl)cc(Cl)cc1Sc1cc(Cl)cc(Cl)c1O (library stock concentration (final ~1000-fold dilution): 10 mM),NF-kB SEAP reporter activity,RAW-Dual [3]; agonist: LPS (TLR4) 0.1 ug/mL,3.19
same,NF-kB SEAP reporter activity,RAW-Dual [3]; [6],1.08
same,NF-kB SEAP reporter activity,RAW-Dual [3]; [7],0.362
same,NF-kB SEAP reporter activity,RAW-Dual [3]; [8],0.801
Oc1c(Cl)cc(Cl)cc1Sc1cc(Cl)cc(Cl)c1O,NF-kB SEAP reporter activity,RAW-Dual [1]; [9],1.81
same,NF-kB SEAP reporter activity,RAW-Dual [1]; [10],1.6
